# Screens: PubChem, several laboratories
# Myeloid diff 2: promotes myeloid progenitor differentiation | ER-HoxA9 myeloid progenitors, lysozyme-GFP differentiation, flow cytometry | calls only at 10 µM | hit rate 1% among 360,000;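 active = normalized GFP-positive differentiation at or above the plate's own cutoff, the solvent-only control mean plus 3 SD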;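 note: cells exposed to compound for four days before flow analysis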
# HGIII-sPLA2 inh: Inhibits HGIII-sPLA2 liposome hydrolysis, primary screen; Q9NZ20; QFRET BODIPY PC-A2 liposome hydrolysis, fluorescence; inhibition, % at 12.2 µM; hit rate 0.56% among 370,000;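 active = inhibition above mean plus 3 SD of compounds lying within the high and low control bounds, cut at about 19% in these data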;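 note: 0% = median of test compound wells and 100% = no enzyme DMSO wells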
# Rtt109 HAT inh: inhibitors of Candida albicans Rtt109/Vps75 histone acetyltransferase. AID 540336. hit rate 0.16% among 330,000. purified Rtt109/Vps75, ThioGlo CoA-SH fluorescence, 4 h. inhibition, % at 34.9 µM. Q5AAJ8;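 active = inhibition of at least 50% in every replicate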
# Target sequence (Q5AAJ8 whole entry, looked up): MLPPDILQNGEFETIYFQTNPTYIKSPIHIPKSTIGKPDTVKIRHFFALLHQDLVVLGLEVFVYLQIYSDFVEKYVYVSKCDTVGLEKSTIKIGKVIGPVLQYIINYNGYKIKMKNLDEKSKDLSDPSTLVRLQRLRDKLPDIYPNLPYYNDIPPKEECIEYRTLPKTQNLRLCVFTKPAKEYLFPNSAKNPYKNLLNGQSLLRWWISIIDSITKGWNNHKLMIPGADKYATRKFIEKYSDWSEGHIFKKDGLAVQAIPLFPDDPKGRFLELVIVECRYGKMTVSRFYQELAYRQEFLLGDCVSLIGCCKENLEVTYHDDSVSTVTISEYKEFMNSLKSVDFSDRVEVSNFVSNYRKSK
# DAGLB inh: blocks human DAGLB lipase activity | Q8NCG7 | HEK293T DAGLB membrane lysate, EnzChek fluorogenic substrate | inhibition, % at 5.17 µM | hit rate 0.059% among 340,000 | AID 504411; in the data active = inhibition above about 34%;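 note: 0% = enzyme with vehicle and 100% = wells lacking enzyme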
# ABHD5-PLIN5 inh: ABHD5-PLIN5 protein interaction inhibition; Split G. princeps luciferase complementation, luminescence, 4 h; inhibition, % at 4 µM; hit rate 0.78% among 360,000; AID 602281;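 active = inhibition above the mean inhibition across every tested compound plus 3 SD, cut at about 22% in these data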;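 note: 0% = DMSO only wells and the 100% control is not disclosed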
# Cardio protect: protects H9c2 cardiomyocytes from peroxide injury | H2O2 injury protection, ATPLite, 2 h | protection from H2O2 cell death, % at 20 µM | hit rate 0.63% among 360,000 | AID 588492;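 active = compounds giving at least 50% protection of heart cells from peroxide-induced death in the single-dose screen, raw or plate-pattern-corrected value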;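 note: 0% = DMSO wells with peroxide and 100% = DMSO wells without peroxide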
# Myeloid diff: promotes myeloid progenitor differentiation; calls only; shares compounds with Myeloid diff 2; hit rate 2% among 2,300; ER-HoxA9 myeloid progenitors, GFP/Mac1 double-positive flow;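 active = share of green or green-and-red cells above 9 and 9% in run 1 or 4 and 3% in run 2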
# GFP autofluor: flagged as fluorescent in myeloid differentiation counter-screen | shares compounds with Myeloid diff 2 | fluorescence response, % (concentration not given with the values) | hit rate 7.4% among 2,300 | ER-HoxA9 myeloid progenitors, no estrogen, GFP autofluorescence flow cytometry; vehicle wells 0%, positive control 100%;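 active = over 5% cells positive for green fluorescent reporter, or over 2% positive for both it and APC stain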;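 note: range taken on the double positive population between DMSO and positive control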
# * = called active by the depositor; i = inactive; ? = inconclusive; · = not tested or not shown; + = active, no number. Compounds with a hit are over-represented: about 2.9% of the library has one in this group of screens.
SMILES,Myeloid diff 2,HGIII-sPLA2 inh,Rtt109 HAT inh,DAGLB inh,ABHD5-PLIN5 inh,Cardio protect,Myeloid diff,GFP autofluor
COc1ccc(F)cc1CSc1nnnn1-c1ccc(O)cc1,i,-25.6,-2.6,-1.2,-7.5,-7.3,·,·
O=C(Nc1ccncc1)c1ccc(Cl)c(S(=O)(=O)N2CCc3ccccc32)c1,i,-16.4,17.1,1.6,-6.1,-14.9,i,1.2
CCOc1ccccc1NC(=O)CCNS(=O)(=O)c1ccccc1,+,-6.5,-9.9,2.9,7.8,4.2,i,0.2
O=C1C2CC=CCC2C(=O)N1CC1CCCO1 (stereo unspecified),i,3.6,-0.5,-1.0,-1.0,6.7,·,·
CCCn1c(SCC(=O)Nc2ccccc2Cl)nc(O)cc1=O,i,0.6,19.4,-0.7,-3.7,2.0,i,0.0
CCOC(=O)c1ccccc1NC(=O)Cn1cnc2c(cnn2-c2ccccc2)c1=O,i,-2.3,-0.5,6.3,2.2,17.0,i,0.3
CCC(C)Sc1ccc(-c2nc3cc(C)ccn3c2NC2CCCCC2)cc1 (stereo unspecified),+,-3.5,7.4,-17.0,-13.4,-24.5,+,3.8
O=S(=O)(N/N=C\C=C\c1ccccc1)c1ccc(Cl)cc1,i,-6.3,-0.4,2.7,-3.9,0.7,i,0.3
O=C(Oc1ccc(N(Cc2cccs2)C2=NS(=O)(=O)c3ccccc32)cc1)c1ccco1,i,2.0,-6.4,4.1,-3.6,7.1,·,·
COc1c(OC)c(O)c2c(=O)c(O)c(-c3ccccc3)oc2c1OC,i,1.9,6.8,-7.9,-10.6,0.4,·,·
CC(C)(Oc1ccc(Cl)cc1)C(=O)NCC1CCCO1 (stereo unspecified),i,7.5,4.7,1.8,7.0,0.5,·,·
C[C@@H]1CN([C@@H](C)CO)C(=O)CCCn2cc(nn2)CO[C@H]1CN(C)S(=O)(=O)c1ccc(Oc2ccccc2)nc1,i,7.6,·,-0.6,13.2,4.7,·,·
Nc1nc(SCc2ccccc2)c2ncn(C3CCCO3)c2n1 (stereo unspecified),i,0.3,0.5,-1.9,2.0,-4.9,i,0.0
COc1cc(CSc2nnnn2-c2ccc(C)cc2)cc(OC)c1OC,i,5.3,14.4,-4.1,-0.9,-17.1,i,0.0
CC(C)n1cc(CN2CCC(C(=O)Nc3cccc(-c4cccc(Cl)c4)c3)CC2)cn1,+,-29.9,30.6,-0.3,10.0,-10.0,i,0.0
O=C1NC[C@H](CCCCN2C[C@H](Cc3ccccc3)N(CC3CCCCC3)C(=O)C2=O)N(CCC2CCCCC2)C1=O,i,0.9,·,·,6.5,·,·,·
CSCC[C@H](NC(=O)C1CCN(S(=O)(=O)c2ccc(C)cc2)CC1)C(=O)NCc1ccco1,+,-3.3,3.4,-3.6,13.9,4.1,i,0.8
CCCCOCCCNC(=O)N[C@H](C(=O)OC)C(C)C,+,7.1,-26.4,1.7,0.9,4.3,i,0.0
COCOCCn1cc(CN2CCS(=O)(=O)N(Cc3ccc(-c4ccc(Cl)cc4)cc3)C(CC(C)C)C2=O)nn1 (stereo unspecified),+,-23.2,·,-2.0,-7.8,16.0,i,0.3
C=CCSc1nc2ccccc2n1C(=O)/C=C/c1ccc(OC)c(OC)c1,i,-2.4,3.4,-2.3,9.3,18.9,·,·
Cc1ccccc1NS(=O)(=O)c1ccc(C(=O)N2CCCCCCC2)cc1,i,-7.8,8.2,-1.3,-12.9,-7.7,·,·
Cn1c(O)c(/C=N/NC(=O)c2cc3ccccc3cc2O)c2ccccc21,i,0.5,-7.1,5.4,-3.5,3.9,·,·
O=C(CCc1nc2ccccc2c(=O)[nH]1)N1CCCc2ccccc21,+,-3.1,5.1,4.0,-2.2,66.8*,i,1.6
CC(CCC(=O)NN)C1CCC2C3CCC4CC(O)CCC4(C)C3CCC12C (stereo unspecified),i,1.6,7.1,-0.1,-1.7,3.8,·,·
COc1ccc(NC(=S)NNC(=O)c2ccccc2OC(F)F)cc1,i,18.3,5.1,1.0,3.8,1.7,·,·
SMILES,Myeloid diff 2,HGIII-sPLA2 inh,Rtt109 HAT inh,DAGLB inh,ABHD5-PLIN5 inh,Cardio protect,Myeloid diff,GFP autofluor
Cc1cccc(Nc2nc(NCC3CCCO3)nc(N)c2[N+](=O)[O-])c1 (stereo unspecified),+,-5.8,-1.1,4.3,2.5,1.4,i,0.0
COc1cc2c(cc1OC)C(c1ccc(-c3ccc(Cl)cc3Cl)o1)=NCC2,i,-13.3,7.6,-9.6,4.8,-16.7,·,·
N#Cc1cc([N+](=O)[O-])ccc1NCCN1CCOCC1,i,0.7,2.6,0.3,0.2,-3.6,·,·
CCCCOC(=O)C1=C(C)NC(=O)NC1c1ccc([N+](=O)[O-])s1 (stereo unspecified),+,5.5,?,2.0,7.2,3.0,i,0.0
C[C@H](NC(=O)c1[nH]cnc1C(=O)Nc1ccccc1F)c1ccccc1,i,-12.0,·,-6.7,-2.5,39.2,·,·
COc1ccc(NC(=O)/C=C/c2ccc(S(=O)(=O)N3CCOCC3)cc2)cc1,i,5.6,-2.8,2.2,1.1,-4.6,·,·
Cc1ccc(-c2csc(N3CCN(CCCn4c(-c5ccncc5)nc5ccccc54)CC3)n2)cc1,?,-11.9,-3.6,0.1,5.7,45.9,·,·
COc1cccc(/C=N/NC(=O)CNC(=O)CCc2ccccc2)c1O,i,-8.9,-0.8,0.6,-1.5,35.5,·,·
Cc1ncc(CN2CCCC(C(=O)Nc3ccc(-c4ccco4)cc3)C2)n1C (stereo unspecified),i,-7.6,2.8,-0.7,12.1,10.0,·,·
Cc1ccc(/C=N/NC(=O)c2cc3c(s2)CCCC3)o1,i,-21.6,9.7,-10.6,-0.4,2.4,i,0.3
C(=C\c1ccccc1)/CN1CCN(Cc2nc(Cc3ccccc3)no2)CC1,i,-16.1,·,-3.4,-1.9,-4.5,·,·
C(=C\c1ccccn1)/c1ccccn1,i,0.9,5.6,3.6,-3.8,2.7,i,0.3
O=C(NC1(C(F)(F)F)NC(=O)N(Cc2ccco2)C1=O)c1cccnc1 (stereo unspecified),+,9.8,0.6,1.5,14.5,7.8,i,0.0
COc1ccccc1NS(=O)(=O)c1cc(NC(=O)Cc2n[nH]c(=O)c3ccccc23)ccc1Cl,i,-20.4,-0.1,3.6,4.2,69.9*,i,0.4
CN1CCN(c2cc3c(c4c2[nH]c2ccccc24)C(=O)CC(C)(C)C3)CC1,i,-30.3,0.8,2.4,17.6,-5.2,i,0.0
